# Screening data as filed in PubChem BioAssay.
# TEAD-YAP inh – TEAD-YAP interaction inhibition. HEK-TIYL cells, TEAD-Gal4/YAP UAS-luciferase luminescence. inhibition, % at 9.12 µM. 640,000 compounds, 1.4% hits. AID 1259422; in the data active = inhibition above about 32%
# FBW7 act – activators of human E3 ligase FBW7; AlphaScreen FBW7–phospho-cyclin E peptide binding, activator screen; 650,000 compounds, 0.13% hits; Q969H0; normalized activity (activation), % at 26.1 µM; in the data active = normalized activity above about 1.9%;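 also: purified mutant Fbw7 with reduced substrate affinity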
# GPR151 activ – human GPR151 activation; 650,000 compounds, 1% hits; PathHunter beta-arrestin GPR151 cells, luminescence; AID 1508602; activation, % at 11.2 µM; in the data active = activation above about 4.9%
# MITF inh – human MITF inhibition, primary screen; O75030; AlphaScreen MITF homodimerization, bead proximity signal; inhibition, % at 2.6 µM; 650,000 compounds, 0.91% hits; in the data active = inhibition above about 50%
# GPR151 conf act – human GPR151 activation, confirmation screen; shares compounds with GPR151 activ; GPR151 PathHunter beta-arrestin cells, luminescence, 90 min; % of EA-reagent control over plate median; activation, % at 11.2 µM; 6,700 tested, under 10 active; AID 1508609;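 active = mean percent activation across replicates above the confirmation screen cutoff of 4.91%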
# GPR119 counter – GPR119 activation, counter-screen for GPR151 activators; shares compounds with GPR151 activ; GPR119 PathHunter beta-arrestin cells, luminescence, 90 min; 0 = compound-well median, 100 = enzyme-acceptor control; activation, % at 11.2 µM; 6,700 compounds, 0.3% hits;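 active = mean percent activation in the counterscreen above 29.09%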;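 also: counterscreen on off-target GPR119 to flag nonselective hits from the GPR151 activator screen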
# Hits are given with their value; – = inactive; · = not tested or not shown. Hits are enriched below; roughly 3.5% of the tested compounds scored in any of these assays.
SMILES,TEAD-YAP inh,FBW7 act,GPR151 activ,MITF inh,GPR151 conf act,GPR119 counter
CCOC(=O)c1ccc(Nc2ccc3nonc3c2[N+](=O)[O-])cc1,–,–,–,–,·,·
O=C(CCCO)NCCc1nc2ccccc2n1Cc1ccc(Br)cc1,–,–,–,–,·,·
CCOc1cc(/C=c2/sc3nc4ccccc4n3c2=O)cc(I)c1O,–,–,5.1,–,–,–
O=C(NCc1cccs1)Nc1ccccc1Cl,–,–,6.2,–,–,–
COc1ccc2nc(Cl)c(C3CC(c4ccccc4)=NN3C(=O)CCCC(=O)O)cc2c1 (stereo unspecified),–,–,5.0,–,–,–
O=C(c1cccc(-n2cnnn2)c1)N1CCC2(CC1)Nc1ccccc1-n1cccc12,–,–,–,–,·,·
CCOc1ccc(C(=O)NCC(=O)OCc2cc(=O)oc3cc(CC)ccc23)cc1,–,–,–,–,·,·
O=C(Cc1cccs1)NCCCCCCNC(=O)Cc1cccs1,–,–,–,–,·,·
C[C@@H](NC(=O)N[C@H]1C[C@H]2C(=O)N[C@H](CO)C(=O)N2C1)c1ccccc1,–,–,7.6,–,–,–
Cc1ccc(CN2CCNC(=O)C2CC(=O)N2CCCN(Cc3ccccn3)CC2)o1 (stereo unspecified),–,–,5.6,–,–,–
COc1cc2ncn3c(=O)n(CC(=O)N4CC(C)CC(C)C4)nc3c2cc1OC (stereo unspecified),–,–,–,–,·,·
O=c1c2cnn(-c3ccccc3)c2ncn1C/C=C/c1ccccc1,–,–,8.3,–,–,–
O=C(CN1CCCC1)Nc1c2c(nc3ccccc13)N(Cc1ccccc1)CC2,–,–,–,–,·,·
COc1ccc(CN2CCN(C(=O)CCC3CCCC3)CC2)c(OC)c1,–,–,–,–,·,·
Cc1cc2c(cc1S(=O)(=O)C(C)CC(=O)NCc1ccc(Cl)cc1)OCC(=O)N2 (stereo unspecified),–,–,–,–,·,·
CC1CCc2nc(NC(=O)c3cc(Cl)sc3Cl)sc2C1 (stereo unspecified),–,–,–,–,·,·
O=C(C1CCCCC1)N1CCOc2ccc(CN3CCN(Cc4ccccn4)CC3)cc2C1,–,–,5.0,–,–,–
COc1ccc(NC(=O)COc2ccc3c(=O)c(-c4ccc(F)cc4)coc3c2)cc1,–,–,5.4,–,–,–
COc1cccc(CNC(=O)C(NS(=O)(=O)c2cccc3nsnc23)C(C)C)c1 (stereo unspecified),–,–,7.1,–,–,–
COc1cccc(N2CC(NC(=O)N3CCN(c4ccc([N+](=O)[O-])cc4)CC3)CC2=O)c1 (stereo unspecified),–,–,12,–,–,–
N#CCCN(CCO)c1ccc(C(C#N)=c2ccc(=C(C#N)C#N)cc2)cc1,–,–,–,–,·,·
COC(=O)C1=C(C)NC(S)=C(C#N)C1c1cccs1 (stereo unspecified),–,–,–,–,·,·
CS(=O)(=O)NCC1CCC(C(=O)NC2CCN(Cc3ccccc3)CC2)CC1 (stereo unspecified),–,–,5.6,–,–,–
COc1ccc(Cl)cc1Nc1ncnc2c1cnn2-c1ccccc1,–,–,–,–,·,·
COc1ccccc1OCC(=O)NCC1(c2cccs2)CC1,–,–,–,–,·,·
SMILES,TEAD-YAP inh,FBW7 act,GPR151 activ,MITF inh,GPR151 conf act,GPR119 counter
COc1cc([N+](=O)[O-])cc(/C=C2/C(=O)NC(=O)N(c3cccc(C)c3)C2=O)c1O,–,–,5.3,–,–,–
COC(=O)c1ccc2c(=O)n(Cc3cccnc3)c(=S)[nH]c2c1,–,–,–,–,·,·
O=C(CSc1nc2ccc(Nc3nc(N4CCOCC4)nc(N4CCOCC4)n3)cc2s1)NC1CC1,–,–,9.3,–,–,–
CCc1nnc(NS(=O)(=O)c2ccc(NC(=O)CN3C(=O)c4ccccc4C3=O)cc2)s1,–,–,7.4,–,–,–
CN1C2=C(C(=O)CC(C)(C)C2)C(c2ccc(Cl)cc2)C2=C1CC(C)(C)CC2=O,–,–,–,–,·,·
COc1cccc(OC)c1OCCCCNCC1CCCO1 (stereo unspecified),–,–,–,–,·,·
COc1cccc(C(=O)N[C@H]2C[C@H]3C(=O)N[C@@H](CCCCN)C(=O)N3C2)c1,–,–,5.8,–,–,–
CC(NC(=O)CC1S/C(=N/N=C/c2ccco2)NC1=O)C(=O)O (stereo unspecified),–,–,5.7,–,–,–
C=C(C)COc1c(I)cc(C=O)cc1OC,–,–,6.6,–,–,–
CC(C)(C)NS(=O)(=O)c1cc(Br)cnc1N,–,–,–,–,·,·
N=c1n(CCOc2ccccc2)c2ccccc2n1CCN1CCCCC1,–,–,–,–,·,·
O=C(N/N=C/c1cc(Br)c(Br)s1)c1ccncc1,–,–,–,–,·,·
COc1ccc(/C=C/C(=O)Nc2nc3c(s2)C(=O)CC(C)(C)C3)cc1,–,–,5.4,–,–,–
O=C(NCc1ccccc1)C1(c2ccccc2)CCN(S(=O)(=O)c2ccccc2)CC1,–,–,5.6,–,–,–
O=C(Nc1c2c(nn1-c1ccc(F)cc1)CS(=O)(=O)C2)C1(c2ccc(Cl)cc2)CCCC1,–,–,5.1,–,–,–
O=C(Nc1cc(Oc2ccc(I)cc2)cc([N+](=O)[O-])c1)c1nc2nc(-c3ccccc3)cc(C(F)(F)F)n2n1,–,–,–,–,·,·
COc1ccc(Br)c(C(=O)N/C(=C/c2cccc([N+](=O)[O-])c2)C(=O)Nc2ccc(F)c(Cl)c2)c1,–,–,–,–,·,·
COc1ccc(N2C(=O)/C(=C/c3cccs3)C(=O)NC2=S)c(OC)c1,–,–,5.2,–,–,–
Nc1ccccc1S(=O)(=O)Nc1ccccc1,–,–,5.0,–,–,–
CCOc1ccc(NC(=O)Nc2nnc(CSCc3ccccc3)s2)cc1,–,–,7.0,–,–,–
COCCn1c(=N)c(C(=O)NCc2ccco2)cc2c(=O)n3ccccc3nc21,–,–,7.3,–,–,–
O=c1c2c(-c3ccccc3)csc2ncn1Cc1ccc([N+](=O)[O-])cc1,–,–,5.6,–,–,–
Clc1ccc(N2CCN(Cc3ccco3)CC2)cc1,–,–,5.0,–,–,–
CCN(CC(=O)NC1CCCCCC1)S(=O)(=O)c1ccc(C)cc1,–,–,5.4,–,–,–
CC(=O)Nc1ccc(OCC(O)CN2CC(C)OC(C)C2)cc1 (stereo unspecified),–,–,–,–,·,·
SMILES,TEAD-YAP inh,FBW7 act,GPR151 activ,MITF inh,GPR151 conf act,GPR119 counter
COC(CNC(=O)c1ccc2c(c1)nc(C)n2-c1ccc(OCc2ccccc2)cc1)OC,–,–,–,–,·,·
O=S(=O)(NC1=NCCC1)c1cccc(NS(=O)(=O)c2ccc(Cl)c(Cl)c2)c1,–,–,–,–,·,·
CC(C(=O)NCCn1nc(-c2cccs2)oc1=O)n1ncc2ccccc2c1=O (stereo unspecified),–,–,–,–,·,·
Cc1ccc(-c2ccc(/C=C/C(=O)c3ccc(C)o3)o2)cc1,–,–,–,–,·,·
Cc1cc(=O)oc2cc(OC(=O)c3ccco3)ccc12,–,–,–,–,·,·
COC(=O)c1ccc([C@@H]2Nc3ccc(C(C)=O)cc3[C@@H]3C=CC[C@@H]32)cc1,–,–,–,–,·,·
CCOc1ccc(C=C2C(=O)N(C)C(=S)N(C)C2=O)cc1,–,–,–,–,·,·
CCC(=O)N1CCN=C1SCc1cccc(C)c1,–,–,7.1,–,–,–
